According to PubChem BioAssay (NCI):
About 79,000 compounds went through this panel and 15% of them were active in at least one assay; those are over-represented in the sample as a whole. Values without a mark were called inactive. Activity calls are given as the source filed them. No stated cut-off is given here; in the data, active means growth inhibition above about 70%; inactive means the rest.

Columns and labels:
[1] = NCI Yeast Anticancer Drug Screen. Data for the rad50 strain (AID 155);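 further: 0% = growth of vehicle-only cultures of the same strain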; conditions: S. cerevisiae rad50 strain growth inhibition, hits give high values
Outline: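 Relative growth inhibition (compound vs vehicle) was measured in yeast with a defined repair-gene alteration.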

[2] = NCI Yeast Anticancer Drug Screen. Data for the mec2-1 strain (AID 157); conditions: S. cerevisiae mec2-1 strain, hits give high values
Outline: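 Growth inhibition is read against vehicle-treated controls after compound exposure of the mec2-1 yeast strain, which is defective in DNA damage repair or cell cycle control.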

[3] = NCI Yeast Anticancer Drug Screen. Data for the sgs1 mgt1 strain (AID 161);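 further: 0% = growth of cultures given vehicle only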; conditions: S. cerevisiae sgs1 mgt1 strain, hits give high values
Outline: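 Growth of a repair-deficient yeast mutant was monitored after compound treatment and expressed as inhibition relative to vehicle-treated cultures.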

[4] = NCI Yeast Anticancer Drug Screen. Data for the cln2 rad14 strain (AID 165);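 further: 0% = growth equal to vehicle treated cultures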; conditions: S. cerevisiae cln2 rad14 strain, hits give high values
Outline: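 Growth inhibition, relative to vehicle-treated controls, is the read-out. The test organism is a yeast strain with defined genetic alterations, cln2 rad14.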

[5] = NCI Yeast Anticancer Drug Screen. Data for the bub3 strain (AID 167); conditions: S. cerevisiae bub3 mutant strain, hits give high values
Outline: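 Screening used yeast with an engineered genetic alteration affecting cell cycle control. Compound-exposed cultures were compared with vehicle cultures, and reduced growth was taken as inhibition.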

[6] = NCI Yeast Anticancer Drug Screen. Data for the mlh1 rad18 strain (AID 175); conditions: S. cerevisiae mlh1 rad18 strain growth inhibition, hits give high values
Outline: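 Cells of a genetically altered yeast strain, deficient in DNA damage repair, were treated with compound. Their growth was then compared with that of vehicle-treated cultures to give inhibition.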

[7] = at 5.0 µM (retest, dose inferred, filed as 0.5)
[8] = at 50.0 µM (retest, dose inferred, filed as 5.0)

| SMILES | growth inhibition [1, 7] | growth inhibition [1, 8] | growth inhibition ([1]; at 50.0 µM) | growth inhibition [2, 7] | growth inhibition [2, 8] | growth inhibition ([2]; at 50.0 µM) | growth inhibition [3, 7] | growth inhibition [3, 8] | growth inhibition ([3]; at 50.0 µM) | growth inhibition [4, 7] [%] | growth inhibition [4, 8] | growth inhibition ([4]; at 50.0 µM) | growth inhibition [5, 7] | growth inhibition [5, 8] | growth inhibition ([5]; at 50.0 µM) | growth inhibition [6, 7] | growth inhibition [6, 8] | growth inhibition ([6]; at 50.0 µM) |
| --- | --- | --- | --- | --- | --- | --- | --- | --- | --- | --- | --- | --- | --- | --- | --- | --- | --- | --- |
| O=C(O)/C=C/c1ccc(Cl)c(Cl)c1 | 9% | 83% (active) | 93.1% (active) | -15% | 55% | 64.3% | 11% | 59% | 55.1% | 19 | 45% | 63.5% | -1% | 77% (active) | 86.8% (active) | -17% | 90% (active) | 92.9% (active) |
| CN(C)C(=O)N(C)/N=C/c1ccc([N+](=O)[O-])o1 | 10% | 56% | 80.3% (active) | 1% | 21% | 53.5% | 8% | 68% | 90.8% (active) | 4 | 30% | 42.2% | 5% | 42% | 40% | 21% | 68% | 89.5% (active) |
| Cc1ccc(S(=O)(=O)/C=C2\COc3ccccc3C2=O)cc1 | 51% | 99% (active) | 99.2% (active) | 65% | 99% (active) | 99.7% (active) | 90% (active) | 100% (active) | 99.2% (active) | 44 | 99% (active) | 99% (active) | 77% (active) | 99% (active) | 99.5% (active) | 79% (active) | 99% (active) | 99.5% (active) |
| CCOc1c(N=Nc2ccccc2Cl)c(C)nn1C(=S)S | -9% | 36% | 89.3% (active) | -15% | 9% | 80.7% (active) | 8% | 4% | 77.3% (active) | -42 | -6% | 92.2% (active) | -20% | 17% | 74% (active) | -23% | 40% | 96% (active) |
| CN(C)C(=S)NC(=S)Nc1ccc2ccccc2c1 | 5% | 88% (active) | 62.8% | 17% | 89% (active) | 40.9% | 34% | 82% (active) | 66.2% | 8 | 87% (active) | 46.5% | 2% | 92% (active) | 57.4% | 12% | 92% (active) | 73.3% (active) |
| N/C(=N\N=C\c1cc(I)cc(I)c1O)NO | 11% | 98% (active) | 95.5% (active) | 1% | 96% (active) | 95.3% (active) | 2% | 98% (active) | 97.6% (active) | 38 | 89% (active) | 93.7% (active) | -2% | 99% (active) | 96.7% (active) | 24% | 99% (active) | 97.9% (active) |
| CC1=C(C(=O)Nc2cccc(C(F)(F)F)c2)C(c2ccccc2F)C(C(=O)Nc2cccc(C(F)(F)F)c2)=C(C)N1 | 46% | 46% | 78.4% (active) | 46% | 46% | 78.9% (active) | 29% | 29% | 85.9% (active) | 21 | 21% | 85.7% (active) | 37% | 37% | 85.2% (active) | 47% | 47% | 80.4% (active) |
| O=c1cccccc1O.O=c1cccccc1O.O=c1cccccc1O.[Ru] | 29% | 64% | 87.5% (active) | 32% | 90% (active) | 96.2% (active) | 49% | 81% (active) | 91.5% (active) | 11 | 36% | 26.4% | -11% | -9% | 15.8% | 55% | 81% (active) | 95.1% (active) |
| COc1ccc(C(=O)C(CN2CCOCC2)CN2CCOCC2)cc1 | 11% | -10% | 96.2% (active) | 20% | -6% | 97.2% (active) | 23% | -6% | 97.7% (active) | 11 | -11% | 92.3% (active) | 10% | -5% | 95.7% (active) | 18% | -2% | 97.2% (active) |
| CCCCCCCCCCCCCCCc1nc(SCC(=O)O)n[nH]1 | 2% | 58% | 54.8% | 0% | 52% | 55.9% | 18% | 54% | 74.2% (active) | 3 | 40% | 80.5% (active) | -1% | 67% | 37.1% | 9% | 71% (active) | 89.5% (active) |
| CCO/C=C1\C(=O)C=C(C)CC1c1ccc(OC)c(OC)c1OC (stereo not given) | 3% | 84% (active) | 53.1% | 4% | 81% (active) | 38% | 7% | 86% (active) | 47.6% | -5 | 55% | 16.6% | -8% | 80% (active) | 41.7% | 4% | 88% (active) | 86.7% (active) |
| CCn1cnc2[nH]cc(C#N)c2c1=O | -150% | 13% | 7.7% | -50% | -40% | -15.1% | -64% | -33% | 5.6% | -54 | -46% | 34.2% | -67% | -59% | -19.2% | -123% | -86% | 36.7% |
| COCCOC1=C(Cl)C(=O)c2c(O)ccc(O)c2C1=O | 97% (active) | 98% (active) | 90.5% (active) | 99% (active) | 98% (active) | 90.7% (active) | 94% (active) | 99% (active) | 92.4% (active) | 69 | 99% (active) | 90.5% (active) | 100% (active) | 99% (active) | 90.3% (active) | 99% (active) | 98% (active) | 89.2% (active) |
| CCc1cccc(C)c1NC(=O)C(=O)C(C#N)c1ccc(C)cc1 (stereo not given) | -3% | 27% | 28.5% | 0% | 5% | 13.2% | -25% | -1% | 17.9% | 8 | 18% | 13.7% | -4% | 39% | 16.1% | 13% | 24% | 23.9% |
| COc1ccc(C2=C(Cl)C(=O)N(c3ccc(O)cc3)C(=O)C2(Cl)Cl)cc1 | 18% | 99% (active) | 57.7% | 13% | 99% (active) | 59.7% | 31% | 99% (active) | 57.2% | 4 | 98% (active) | 58% | 3% | 99% (active) | 47.9% | 15% | 98% (active) | 58.2% |
| Nc1nc(N)c(C(=O)SCc2ccccc2)nc1Cl | 6% | 70% (active) | 66% | 2% | 57% | 58.9% | 3% | 52% | 97.4% (active) | 2 | 70% (active) | 4.95% | -2% | 62% | 7.45% | 5% | 94% (active) | 69.3% |
| CCOC(=O)C1SC(=Nc2ccc(Cl)cc2C)N=C1C (stereo not given) | 29% | 98% (active) | 89% (active) | 25% | 97% (active) | 92.2% (active) | 32% | 99% (active) | 91.7% (active) | 22 | 97% (active) | 90.2% (active) | 24% | 98% (active) | 91.2% (active) | 35% | 98% (active) | 90% (active) |
| O=C(/C=C/c1ccccc1)NOC(=O)/C=C/c1ccccc1 | 42% | 93% (active) | 97.5% (active) | 34% | 95% (active) | 99.2% (active) | 66% | 94% (active) | 98.9% (active) | 25 | 91% (active) | 98.5% (active) | 34% | 92% (active) | 99% (active) | 42% | 93% (active) | 98.5% (active) |
| O=c1nc(NC(c2ccccc2)(c2ccccc2)c2ccccc2)ccn1CCNCCn1ccc(NC(c2ccccc2)(c2ccccc2)c2ccccc2)nc1=O | 82% (active) | 96% (active) | 87.6% (active) | 52% | 97% (active) | 89% (active) | 65% | 98% (active) | 91.5% (active) | 34 | 97% (active) | 89.2% (active) | 74% (active) | 98% (active) | 91% (active) | 90% (active) | 97% (active) | 90% (active) |
| Cc1cc(O)c(C=NC(=S)C(N)=S)c(=O)o1 | 29% | 43% | -27.7% | 13% | 42% | -19.6% | 22% | 46% | 8.7% | 14 | 22% | -4.4% | 21% | 49% | -26.5% | 17% | 42% | -38% |
